Screens as filed in PubChem BioAssay.
TDP1 cell noCPT = qHTS for Inhibitors of human tyrosyl-DNA phosphodiesterase 1 (TDP1): qHTS in cells in absence of CPT | DT40 Tdp1-/- hTDP1 cells, no CPT, ATP luminescence, 48 h | Potency, µM (series often up to 46.2 µM), without a hit: at the highest dose activity change, negative = growth inhibition, hits mostly inhibitors | AID 686978, 2013 | hit rate 15% among 420,000; also: % is scaled to controls: 0 for no effect and ±100 for the full control effect; nearly all actives have a fitted effect of over 55% in size
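DT40 Tdp1-/-;hTDP1 cells, no CPT (DMSO vehicle only), 400 cells/well; compounds pin-transferred; ≥48 hr, 37 °C; CellTiter-Glo 30 min RT dark, luminescence read.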
ClpP mod = qHTS Assay for Activators of ClpP; ATP-dependent Clp protease proteolytic subunit (Bacillus subtilis (strain 168)), P80244; purified B. subtilis ClpP, FRET peptide cleavage, 20 min; Potency, µM (doses to about 57.5 µM), for inactives: top-dose activity change, negative = active; hit rate 1.9% among 340,000; active = well fitted falling curve with a large enough effect; inconclusive = small, poorly fitted or top-dose-only effect; inactive = no such curve, though single readings can be large or run the other way; also: the source files actives as falling curves though it sought activators and does not explain the sign; nearly all actives have a fitted effect of over 65% in size
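Purified B. subtilis ClpP, 10 microg/mL final in Tris/HCl pH8 with KCl, BSA, glycerol and Tween-20, cleaved an Abz/nitrotyrosine-quenched decapeptide. Fluorescence (ex 320, em 430) was read at 0 and 20 min at room temperature. Delta was normalized to 5.8 microM ADEP and DMSO/no-enzyme controls.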
TDP1 cell CPT = growth inhibition of DT40 Tdp1-/-;hTDP1 cells with camptothecin (screen for TDP1 inhibitors) | Potency, µM (top dose mostly 46.2 µM), without a hit: at the top dose activity change, negative = growth inhibition, most hits filed as inhibitors | chicken DT40 Tdp1-/-;hTDP1 cells + 20 nM CPT, ATP luminescence, 48 h | hit rate 12% among 420,000; also: % is scaled to controls: 0 for no effect and ±100 for the full control effect; nearly all actives have a fitted effect of over 55% in size
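Chicken DT40 Tdp1-/- cells complemented with human TDP1, 400 cells/well, exposed to compounds plus 20 nM camptothecin for at least 48 h at 37 C; viability read as ATP content by CellTiter-Glo luminescence.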
TDP1 block = TDP1 (human) enzyme inhibition | hit rate 0.28% among 350,000 | Q9NUW8 | recombinant TDP1, AlphaScreen DNA substrate cleavage | Potency, µM (highest dose often 130 µM), inactives show at the highest dose activity change, negative = inhibition, actives largely listed as inhibitors | AID 485290; also: % is scaled to controls: 0 for no effect and ±100 for the full control effect; nearly all actives have a fitted effect of over 40% in size
Target sequence (Q9NUW8 whole entry, looked up): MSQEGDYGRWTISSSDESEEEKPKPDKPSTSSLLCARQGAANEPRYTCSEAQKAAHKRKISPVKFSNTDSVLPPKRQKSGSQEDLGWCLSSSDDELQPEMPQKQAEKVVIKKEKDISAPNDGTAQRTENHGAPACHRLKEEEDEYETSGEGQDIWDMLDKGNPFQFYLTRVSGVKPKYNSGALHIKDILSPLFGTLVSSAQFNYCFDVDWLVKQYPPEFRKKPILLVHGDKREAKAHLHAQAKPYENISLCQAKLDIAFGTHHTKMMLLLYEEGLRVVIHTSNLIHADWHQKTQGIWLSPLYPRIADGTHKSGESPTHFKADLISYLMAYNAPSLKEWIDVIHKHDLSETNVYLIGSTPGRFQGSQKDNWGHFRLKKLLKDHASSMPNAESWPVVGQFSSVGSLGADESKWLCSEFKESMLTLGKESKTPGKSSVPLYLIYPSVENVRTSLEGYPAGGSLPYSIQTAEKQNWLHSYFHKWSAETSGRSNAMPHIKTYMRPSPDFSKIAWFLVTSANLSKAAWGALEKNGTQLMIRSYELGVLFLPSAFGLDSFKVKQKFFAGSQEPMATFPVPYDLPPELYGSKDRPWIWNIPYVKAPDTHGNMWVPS
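Recombinant E. coli-expressed Tdp1 (1 nM) preincubated with compound 15 min at RT, then 5'-biotin/3'-phosphotyrosine-FITC DNA substrate (15 nM) added for 5 min. AlphaScreen beads (10 ug/ml) added, 10 min RT; tyrosine-FITC cleavage read as signal loss.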
* hit, by the source's call; ? = inconclusive; / = no result shown; ! = a repeat was not active; [ ] = another dose, or the depositor's remark. Only some compounds are listed: those with a hit (about 17% of all), similar ones and a draw of the others. Unless noted, calls follow the shape of the dose curve; as a rule, active = well fitted curve in the direction sought with a large enough effect; inconclusive = small, poorly fitted or top-dose-only effect, or another doubt; inactive = no such curve, though single readings can be large; an effect the other way counts as inactive or inconclusive. Potency is read from the fitted curve at half-maximal effect.

SMILES	TDP1 cell noCPT	ClpP mod	TDP1 cell CPT	TDP1 block
CN(CCc1ccccc1)C(=O)c1ccc(NC(=O)Cc2cccc([N+](=O)[O-])c2)cc1	?	-2.6%	?	4.5%
COc1ccc(-c2cc(C(F)(F)F)n3nc(C(=O)N4CCC5(CC4)OCCO5)cc3n2)cc1OC	20.6µM*	-1.6%	-23.4%	0.0%
CN(C)c1ccc(/C=C/[N+](=O)[O-])cc1	16.4µM*	/	?	1.9%
COc1ccc(NC2Oc3cc4c(cc3C(c3cc(OC)c(OC)c(OC)c3)C2C)OCO4)cc1 (configuration not stated)	4.11µM*	-8.4%	4.61µM*	/
COc1ccc2c(c[n+](C)c3c4cc5c(cc4ccc23)OCO5)c1OC	1.26µM*	/	1.26µM*	14.8%
Cc1ccc(N2C(=O)NC(=O)/C(=C\C=C\c3ccco3)C2=O)cc1C	5.17µM*	-1.0%	2.59µM*	-4.7%
Cc1nc2cc(OC(=O)N(C)Cc3cccc(-c4ccncc4)c3)ccc2s1	18.4µM*	0.7%	?	/
CCOc1ccc(C=C2C(=O)NC(=S)NC2=O)cc1OCC	-4.0%	-1.9%	1.2%	/
O=c1[nH]c2ccccc2n1C1CCN(C(c2cccs2)c2nnnn2Cc2ccccc2)CC1 (configuration not stated)	14.6µM*	-2.3%	18.4µM*	/
Cn1cccc1/C=C1\C(=O)NC(=O)N(Cc2ccco2)C1=O	?	2.5%	9.2µM*	17.8µM*
C[C@H]1[C@@H](OS(=O)(=O)O)C[C@@H]2C[C@H]([C@@H](O)c3cc(=O)[nH]c(=O)[nH]3)NC3=NC[C@H]1N32	3.66µM*	-1.1%	2.31µM*	/
NC(=O)CNC(=O)[C@H](Cc1ccccc1)NC(=O)[C@H](CCCN=C(N)N)NC(=O)[C@@H](N)Cc1ccc(O)cc1	/	/	/	3.7%
O=C(NCCO)c1nsnc1NCCCl	7.3%	/	9.2%	2.5%
CC(=O)O[C@H]1C[C@@H](O[C@@H]2[C@H](C)O[C@H](O[C@@H]3[C@H](C)O[C@H](O[C@@H]4CC[C@@]5(C)[C@@H](CC[C@]6(C)[C@]5(C)C[C@H](O)[C@]5(C)[C@@H](C7=CC(=O)OC7)CC[C@@]56O)C4)C[C@@H]3O)C[C@@H]2O)O[C@@H](C)[C@H]1O[C@H]1O[C@@H](CO)[C@@H](O)[C@@H](O)[C@@H]1O	/	/	/	2.6%[21 µM]
CCOC(=O)NC(C)(C)Cc1ccc(Cl)cc1	?	/	4.9%	/
COc1ccc2cc1Oc1ccc(cc1)CC1c3cc(c(OC)cc3CCN1C)Oc1c(OC)c(OC)cc3c1C(C2)N(C)CC3 (configuration not stated)	3.66µM*	/	3.66µM*	15.2%[56.1 µM]
Cc1cccc(N2CCN(C(=O)C34CC5CC(CC(C5)C3)C4)CC2)c1C	?	0.7%	?	1.1%
O=C(Cc1cc(=O)[nH][nH]1)N/N=C/c1cccc2ccccc12	3.0%	0.5%	?	7.5%
NS(=O)(=O)c1ccc(N=Cc2c(O)n(C3CCCCC3)c(=O)n(C3CCCCC3)c2=O)cc1	16.4µM*	-24.0%	14.6µM*	5.1%
CCCCCCCCCCCCCCC[C@@H](O)[C@@H](N)COP(=O)(O)O	/	/	/	6.2%
O=C(c1cc2ccccn2n1)N1CCC2(CC1)OCCO2	-10.8%	-9.5%	-7.1%	1.0%
Cc1cccc(-n2c(=O)c3c(c4cc(C)ccc4n3C)n(CC(=O)Nc3ccc(C)c(C)c3)c2=O)c1	?	?	-19.8%	2.8%
CCOc1cc2c(cc1OCC)-n1cccc1C(c1c(O)cccc1OC)NC2 (configuration not stated)	10.3µM*	/	13µM*	/
CC(=O)N1CCN(CC(=O)Nc2ccc(C#N)c(Cl)c2)CC1	3.4%	-0.5%	-28.4%	7.5%
CCNC(=O)[C@@H]1O[C@@H](n2cnc3c(N)ncnc32)[C@H](O)[C@H]1O	?	/	?	-5.7%[56.1 µM]
CCN1CCN(C(=O)COc2ccc3c(c2)C(=O)CC2(CCN(C(C)=O)CC2)O3)CC1	?	31.6µM*	-9.9%	0.5%
CC1(C)CC(=O)c2cc(OCC(=O)N3CCN(Cc4ccccc4)CC3)ccc2O1	-2.8%	/	6.7%	3.4%
CCN(CCO)c1ccc(N=Cc2c(O)n(C)c(=S)[nH]c2=O)cc1	10.3µM*	/	11.6µM*	?
CC(C)NC(=O)N1CC[C@@]2(CCCNC2)C1	-0.1%	/	-0.1%	/
